Assay results taken from PubChem BioAssay AID1159580 (chemical genetic matrix, 2015).
In all, about 5,500 compounds went through this assay and about 2,000 (36%) were called active. Another 18% or so got no clear call; they are omitted. Rule as the data show it: active = normalized growth mostly below about 0.91 (no sharp cut-off); inconclusive = no clear call, values can overlap the other calls; inactive = mostly above about 0.92. The list shows a part of the results.

Assay: chemical genetic growth profiling, strain panel (AID 1159580);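 also: tested at 20 µM; growth read once vehicle control cultures reached saturation at 30 °C; 1 = growth at the plate median or of vehicle wells; lower values mean less growth of the strain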
Conditions: growth OD
[1] = S. cerevisiae deletion strains, locus YAL013W, strain DEP1, stronger effect = lower value
[2] = S. cerevisiae deletion strains, locus YBR229C, strain ROT2, stronger effect = lower value
[3] = S. cerevisiae deletion strains, locus YDL101C, strain DUN1, stronger effect = lower value
[4] = S. cerevisiae deletion strains, locus YDR150W, strain NUM1, stronger effect = lower value
[5] = S. cerevisiae deletion strains, locus YEL061C, strain CIN8, stronger effect = lower value
[6] = S. cerevisiae deletion strains, locus YGR078C, strain PAC10, stronger effect = lower value
[7] = S. cerevisiae deletion strains, locus YHR030C, strain SLT2, stronger effect = lower value
[8] = S. cerevisiae deletion strains, locus YHR087W, strain rtc3, stronger effect = lower value
[9] = S. cerevisiae deletion strains, locus YJR043C, strain POL32, stronger effect = lower value
[10] = S. cerevisiae deletion strains, locus YJR075W, strain HOC1, stronger effect = lower value
[11] = S. cerevisiae deletion strains, locus YLR039C, strain RIC1, stronger effect = lower value
[12] = S. cerevisiae deletion strains, locus YLR058C, strain SHM2 (second series), stronger effect = lower value
[13] = S. cerevisiae deletion strains, locus YLR085C, strain ARP6, stronger effect = lower value
[14] = S. cerevisiae deletion strains, locus YLR262C, strain YPT6, stronger effect = lower value
[15] = S. cerevisiae deletion strains, locus YML094W, strain GIM5, stronger effect = lower value
[16] = S. cerevisiae deletion strains, locus YMR219W, strain ESC1, stronger effect = lower value
[17] = S. cerevisiae deletion strains, locus YMR263W, strain SAP30, stronger effect = lower value
[18] = S. cerevisiae deletion strains, locus YNL153C, strain GIM3, stronger effect = lower value
[19] = S. cerevisiae deletion strains, locus YNL298W, strain CLA4 (second series), stronger effect = lower value
[20] = S. cerevisiae deletion strains, locus YNL322C, strain KRE1, stronger effect = lower value
[21] = S. cerevisiae deletion strains, locus YNR030W, strain Alg12, stronger effect = lower value
[22] = S. cerevisiae deletion strains, locus YOL006C, strain TOP1, stronger effect = lower value
[23] = S. cerevisiae deletion strains, locus YPL055C, strain LGE1, stronger effect = lower value
[24] = S. cerevisiae deletion strains, locus YPL241C, strain CIN2, stronger effect = lower value
[25] = S. cerevisiae deletion strains, locus YPR135W, strain CTF4, stronger effect = lower value

Measured: normalized growth

CCCc1cc(=O)oc2c1c(C)nn2-c1ccccc1
active: [1] 0.932 | [5] 0.885 | [7] 0.432 | [8] 0.862 | [10] 0.869 | [11] 0.786 | [12] 0.923 | [13] 0.539 | [14] 0.744 | [16] 0.938 | [18] 0.864 | [19] 0.839 | [21] 0.875 | [22] 0.599 | [23] 0.799 | [24] 0.782 | [25] 0.552
inactive: [2] 0.94 | [3] 0.954 | S. cerevisiae deletion strains, locus YDL134C, strain PPH21, stronger effect = lower value 0.938 | [4] 0.978 | [6] 0.935 | [9] 0.998 | [15] 0.921 | [17] 0.956 | [20] 0.944

O=C(O)C1C2CCC1C(O)C2 (stereo not given)
inactive: [1] 0.99 | [2] 1.02 | [3] 0.981 | [4] 1 | [5] 1.02 | [6] 0.998 | [7] 0.98 | [8] 0.99 | S. cerevisiae deletion strains, locus YJL187C, strain SWE1, stronger effect = lower value 1.02 | [9] 1 | [10] 1.02 | [11] 0.967 | [12] 1.02 | [13] 1.03 | [14] 0.968 | [15] 1.01 | [16] 0.998 | [17] 0.998 | S. cerevisiae deletion strains, locus YMR307W, strain GAS1, stronger effect = lower value 1.01 | [18] 0.976 | [19] 1 | [20] 1 | [21] 1.01 | [22] 0.972 | [23] 1.03 | [24] 0.997 | [25] 0.979 | S. cerevisiae strains, strain wild type, stronger effect = lower value 0.967

NC(=O)c1ncn(C2OC(CO)C(O)C2O)c1O (stereo not given)
inactive: [1] 1.01 | S. cerevisiae deletion strains, locus YAL040C, strain CLN3, stronger effect = lower value 1.01 | S. cerevisiae deletion strains, locus YCL061C, strain MRC1 (second series), stronger effect = lower value 1.01 | S. cerevisiae deletion strains, locus YDR363W, strain ESC2, stronger effect = lower value 1.01 | S. cerevisiae deletion strains, locus YER002W, strain NOP16, stronger effect = lower value 1 | S. cerevisiae deletion strains, locus YNL128W, strain TEP1, stronger effect = lower value 0.998 | [18] 1.02 | S. cerevisiae deletion strains, locus YNL175C, strain NOP13, stronger effect = lower value 1 | S. cerevisiae deletion strains, locus YNL197C, strain WHI3, stronger effect = lower value 1.01 | S. cerevisiae deletion strains, locus YNL224C, strain SQS1, stronger effect = lower value 1 | S. cerevisiae deletion strains, locus YOR083W, strain WHI5 (second series), stronger effect = lower value 1.02
